Compound activity: PubChem, National Center for Advancing Translational Sciences (NCATS)
An excerpt weighted towards active compounds, which were near 0.9% of everything screened.
gsp agonist: agonists of gsp mutant (McCune-Albright syndrome); gsp mutant cells, cAMP HTRF, 30 min; Potency, µM (doses to about 76.9 µM), usual class: activators; hit rate 0.13% among 340,000; active means well fitted activation curve with a large enough effect; inconclusive means small, poorly fitted or top-dose-only effect, or another doubt; inactive means no such curve, though single readings can be large or run the other way; cell line not stated here;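 further: phosphodiesterase inhibitor Ro 20-1724 added with compounds to block cAMP breakdown; nearly all actives have a fitted effect of over 60% in size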
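Cells in DMEM/10% FBS with G418 were pretreated with compounds in DMSO plus […] (300 uM stock) for 30 min at 37C. cAMP was measured by HTRF (cAMP-d2 plus anti-cAMP antibody-K) after 30 min at room temperature.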
gsp antag: antagonizes gsp, the McCune-Albright syndrome mutation | gsp-mutant cells, cAMP HTRF, 30 min | Potency, µM (series often up to 76.9 µM), hits mostly inhibitors | hit rate 0.4% among 340,000 | AID 624288; calls by dose curve; cell line not stated here;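 further: intracellular cAMP measured with PDE inhibitor Ro 20-1724 present during compound exposure; nearly all actives have a fitted effect of over 65% in size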
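Measurement of cellular cAMP by homogeneous time-resolved fluorescence following a 30 min compound exposure at 37C. The PDE inhibitor […] was present throughout; the assay buffer was DPBS with 0.05% BSA and 0.005% Tween 20.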
RXFP1 antag: blocks the human relaxin receptor RXFP1; activity change, negative = inhibition, % at 57.5 µM; HEK293-RXFP1, relaxin-stimulated cAMP HTRF, 30 min; stronger effect = lower value; Q9HBX9; hit rate 0.59% among 350,000;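 active means activity change of -60% or lower, but not beyond a set lower limit; inconclusive means change between -60% and -40%, or beyond the set limit; inactive means change above -40%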
Target sequence (Q9HBX9 whole entry, looked up): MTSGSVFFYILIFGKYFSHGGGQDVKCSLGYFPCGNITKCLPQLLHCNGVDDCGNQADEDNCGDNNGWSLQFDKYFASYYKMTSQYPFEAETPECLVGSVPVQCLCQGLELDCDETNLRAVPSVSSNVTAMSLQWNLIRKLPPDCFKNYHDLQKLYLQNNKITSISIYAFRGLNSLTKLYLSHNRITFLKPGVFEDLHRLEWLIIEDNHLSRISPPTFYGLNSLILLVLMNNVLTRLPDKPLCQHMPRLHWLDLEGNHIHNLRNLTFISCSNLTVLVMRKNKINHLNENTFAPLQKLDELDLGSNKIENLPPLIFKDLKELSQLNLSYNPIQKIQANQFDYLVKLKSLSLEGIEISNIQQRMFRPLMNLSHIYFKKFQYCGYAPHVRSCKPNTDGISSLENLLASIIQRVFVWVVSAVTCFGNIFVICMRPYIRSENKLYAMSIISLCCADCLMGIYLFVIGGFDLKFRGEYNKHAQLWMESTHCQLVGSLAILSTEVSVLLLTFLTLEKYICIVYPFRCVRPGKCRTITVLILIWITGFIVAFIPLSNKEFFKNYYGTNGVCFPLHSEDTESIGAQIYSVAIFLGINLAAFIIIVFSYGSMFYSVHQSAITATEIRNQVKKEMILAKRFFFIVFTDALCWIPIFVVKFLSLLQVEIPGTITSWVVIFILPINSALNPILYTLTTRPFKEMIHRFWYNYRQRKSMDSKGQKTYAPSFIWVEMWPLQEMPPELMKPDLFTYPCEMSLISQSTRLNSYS
RXFP1 agonist: agonists of human relaxin receptor RXFP1; hit rate 0.3% among 370,000; AID 2676; HEK293T-RXFP1 cAMP TR-FRET, 30 min; response scale: percent of porcine relaxin response, buffer zero; Q9HBX9; Potency, µM (series often up to 57.5 µM), most hits filed as activators; active means well fitted activation curve with a large enough effect; inconclusive means small, poorly fitted or top-dose-only effect; further: nearly all actives have a fitted effect of over 60% in size
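Agonist response is measured as cAMP accumulation in an RXFP1-transfected HEK293T line under PDE4 inhibition. Values are scaled between buffer-only and 29 nM porcine relaxin, and EC50s come from standard Hill equation fits.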
Large screens that a line does not name were inactive.

COc1cc2cc(CCOC(=O)c3ccc(F)cc3)oc(=O)c2cc1OC	gsp antag 50µM (no result: gsp agonist, RXFP1 antag)
COC(=O)COc1ccc(S(=O)(=O)NCc2ccncc2)cc1	gsp antag 11µM (no result: RXFP1 antag)
CCC(=O)OCCNc1cc(SCCC(=O)OC)c2nonc2c1[N+](=O)[O-]	gsp agonist inconclusive
COC(=O)c1cc(Cl)ccc1NS(=O)(=O)C(F)(F)F	none (no result: gsp agonist, gsp antag, RXFP1 agonist)
COc1ccc(OC)c(CN2CCCCCC2)c1	RXFP1 antag -119
c1ccc(CN=C2NN=C(c3ccccc3)CS2)cc1	none
CC(=O)Nc1ccc(N2CCCCC2)c(C(=O)Nc2cccc(C)c2)c1	none
O=C(Nc1ccc(OC(F)F)cc1)c1ncc(Cl)c(Cl)c1Cl	gsp antag 11µM
O=C(NNc1cc(N2CCOCC2)nc(N2CCOCC2)n1)c1ccc(Cl)c(Cl)c1	gsp agonist inconclusive
CC(=O)Nc1scc(-c2ccccc2)[n+]1-c1ccc(C)cc1	gsp antag 50.1µM
Cc1cc(C)c2sc(N(CCCN(C)C)C(=O)COc3ccc(Cl)cc3)nc2c1	RXFP1 antag -71.7
CC1CCCN(S(=O)(=O)c2ccc3c(c2)c(=O)nc2ccc(Cl)cn23)C1 (configuration not stated)	gsp agonist inconclusive, gsp antag 40µM
CCOC(=O)c1c(C)[nH]c(-c2csc(C)n2)c1C	RXFP1 antag -67
O=C1N=c2ccccc2=C1c1sc(Nc2ccc(O)cc2)nc1O	RXFP1 antag -80.8
Cc1cccc(N2CCN(c3ncnc4c3nc3n4CCCCC3)CC2C)c1 (configuration not stated)	RXFP1 antag -70 (no result: gsp agonist, gsp antag)
CC(C)Cc1nn2c(=O)cc(COC(=O)c3cccc(NC(=O)c4cccs4)c3)nc2s1	RXFP1 agonist inconclusive (no result: gsp agonist, gsp antag)
O=S(=O)(Nc1cccc(C(F)(F)F)c1)c1ccc(-c2cnc(C3CC3)o2)cc1	none (no result: gsp agonist, gsp antag, RXFP1 antag)
COc1ccccc1NS(=O)(=O)c1cn(C)c(C)n1	none (no result: gsp agonist, gsp antag, RXFP1 antag)
Cc1cccc(CNC(=O)CCCN2C(=O)CCn3nc(-c4cccn4C)cc32)c1	none (no result: gsp agonist, gsp antag)
CC(=O)c1cc(-c2ccccc2)n(CCC(=O)Nc2ccc(C)cc2C)c1C	RXFP1 antag -62 (no result: gsp agonist, gsp antag)
CCOC(=O)c1cnc(-n2nc(C)cc2C)nc1Nc1ccc(O)cc1	gsp antag 11µM
CCOc1ccc(S(=O)(=O)Nc2ccccc2SC)c2cccnc12	gsp antag 13µM
Cn1c2ccccc2c2cc(/C=N/NC(=O)c3ccc(O)cc3O)ccc21	gsp antag inconclusive
O=C(Cn1cc(C(=O)C2CC2)c2ccccc21)Nc1ccc(Br)cc1	RXFP1 agonist 20µM (no result: gsp agonist, gsp antag)
CN=c1scc(-c2ccccc2F)n1/N=C/c1ccc(O)c(O)c1O	RXFP1 antag -65
CCOc1ccc2[nH]c(=O)c(CN(CCCN3CCOCC3)Cc3nnnn3Cc3ccc(OC)cc3)cc2c1	none (no result: gsp antag)
Cc1onc(-c2ccc(Cl)cc2Cl)c1-c1csc(N/N=C/c2ccccc2Cl)n1	RXFP1 antag -69.0
O=C(O)c1cc(-c2cccs2)nc2ccc(F)cc12	gsp agonist 25µM, RXFP1 agonist inconclusive
Cc1ccc(OCc2cc(C(=O)N(C)CCc3ccccn3)no2)cc1C	gsp agonist inconclusive
O=C(NC(=S)N1CCN(c2ccc(Cl)cc2[N+](=O)[O-])CC1)c1ccco1	none
Cc1nc2scc(C)n2c(=O)c1S(=O)(=O)Nc1cccc(C(F)(F)F)c1	none (no result: gsp agonist, gsp antag)
CCCCC(=O)O[C@]1(C(=O)CO)[C@@H](C)C[C@H]2[C@@H]3CCC4=CC(=O)C=C[C@]4(C)[C@@]3(F)[C@@H](O)C[C@@]21C	none (no result: gsp agonist, gsp antag, RXFP1 agonist)
COc1cc(S(N)(=O)=O)cc(C(=O)O)c1OC	none (no result: gsp agonist, gsp antag, RXFP1 agonist)
CC(C)Cn1c(N)c(C(=O)COC(=O)c2c(F)cccc2F)c(=O)n(C)c1=O	none
COc1cc(NC(=O)C(C)Oc2ccccc2)ccc1NC(=O)COc1ccccc1 (configuration not stated)	gsp antag 40µM
O=C(CCN1C(=O)/C(=C/c2ccccc2F)SC1=S)Nc1cccnc1	gsp antag inconclusive
COc1cccc(-c2cc(C(F)(F)F)nc(-n3nc(C)c(Br)c3C)n2)c1	none (no result: gsp agonist, gsp antag)
Cc1nc2ccc(NC(=O)c3ccc(Br)o3)cc2s1	RXFP1 antag -91.8
COc1ccc(C2C(C(=O)c3ccco3)=C(O)C(=O)N2c2nnc(C)s2)cc1 (configuration not stated)	RXFP1 agonist inconclusive
CC(C)(C)c1csc(NNC(=O)c2ccc(Br)cc2)n1	RXFP1 antag -61
CCOC(=O)COc1ccc(S(=O)(=O)NCc2cccnc2)cc1	none
Cc1nc2ccccc2c2c1CC(C)S2 (configuration not stated)	gsp agonist 8.9µM
Cc1c(-c2ccccc2Br)nc2ccccc2c1C(=O)O	none (no result: RXFP1 agonist)
CCN1CCN(c2cc(N3CCN(C(=O)c4ccco4)CC3)c3c4c(onc24)-c2ccccc2C3=O)CC1	gsp antag inconclusive
O=S(=O)(c1cccc(COc2ccc(Cl)cc2Cl)c1)N1CCOCC1	none
O=S(=O)(NCCC1=CCCCC1)c1ccc(Br)cc1	RXFP1 antag -70
CCCCOc1ccc(Br)cc1CSC(=N)N	RXFP1 antag -71
Cc1cc(NCCCO)n2nc(-c3cccs3)cc2n1	none
CC1(C)NC(=O)N(CC(=O)Nc2ccc(-n3cnnn3)cc2)C1=O	RXFP1 antag -71 (no result: RXFP1 agonist)
CC(C)C[C@H](NC(=O)[C@H](CCc1ccccc1)NC(=O)CN1CCOCC1)C(=O)N[C@@H](Cc1ccccc1)C(=O)N[C@@H](CC(C)C)C(=O)[C@@]1(C)CO1	none (no result: gsp agonist, gsp antag, RXFP1 agonist)
CC1(C)OC(=O)C(=Cc2ccc(-c3ccc(S(N)(=O)=O)cc3)o2)C(=O)O1	gsp antag inconclusive, RXFP1 antag -105
CCc1cccc(NC(=O)c2cnc(SC)nc2-c2ccccc2)c1	none (no result: gsp agonist, gsp antag)
COc1ccc(NC(=O)c2nnn(CC(=O)Nc3ccccc3OC)c2N)c(OC)c1	RXFP1 antag -102
COc1ccccc1Nc1c2c(nc3ccc(NC(=O)c4ccccc4F)cc13)CCCC2	RXFP1 antag -66 (no result: gsp agonist, gsp antag)
COc1ccc(/C=C(\C#N)c2nc(-c3cc4ccccc4oc3=O)cs2)cc1OC	none (no result: gsp agonist, gsp antag)
CCN(CC)C(=O)c1sc(NC(=O)c2nc3ncccn3n2)c(C(=O)OC)c1C	none (no result: gsp agonist, gsp antag)
COC(=O)c1ccc(C(=O)OC)c(NC(=O)c2cc3nc(-c4ccc(C)cc4)cc(C(F)(F)F)n3n2)c1	RXFP1 agonist inconclusive (no result: gsp agonist, gsp antag)
Cc1ccc(CN(Cc2ccco2)C(=O)c2cccc(C)c2)cc1	none (no result: gsp agonist, gsp antag)
OC[C@H]1O[C@@H](OCCc2ccc(O)cc2)[C@H](O)[C@@H](O)[C@H]1O	none (no result: gsp agonist, gsp antag, RXFP1 agonist)
Fc1ccc(C(c2ccc(F)cc2)N2CCNCC2)cc1	none (no result: gsp agonist, gsp antag, RXFP1 agonist)
CN=c1scc(-c2ccccc2F)n1/N=C/c1ccc[nH]1	gsp agonist inconclusive
O=C(COc1ccc2ccccc2c1)NNC(=O)Cc1cccc2ccccc12	none
CC(C)(C)c1csc(NC(=O)c2ccccc2O)n1	none
NC(=O)c1nsc(C(=O)N(Cc2ccco2)C(C(=O)NCc2ccccc2)c2ccc(O)cc2)c1N (configuration not stated)	gsp antag 11.2µM
COc1ccc(CCNc2oc(COc3ccc(Br)cc3)nc2C#N)cc1OC	gsp antag 39.8µM, RXFP1 antag -61.8
